# Experimental data as given in paper PMC5540273 (PLoS ONE, 2017).
# Test system: MARK1
# 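Also: kd values determined as follow-up on hits from a single-replicate KINOMEscan panel screen.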
row,Compound,Kd [µM]
1,O=c1cc(N2CCOCC2)nc2n(Cc3ccccc3F)ccn12 [GSK2297428],> 10
2,Cc1ccccc1Cn1ccn2c(=O)cc(N3CCOCC3)nc12 [GSK2269905],> 10
3,c1ccc(-c2ccnc3[nH]ccc23)cc1 [SB-693578],> 10
4,COc1cccc(NC(=O)Nc2ccc(C)c(-c3ccc(C(=O)Nc4ccncc4)cc3)c2)c1 [GSK1398474],> 10
5,COc1ccc(-c2coc3ccc(-c4nnc(C)o4)cc23)cc1,> 10

# Test system: T1, MEK5
# T1 construct: gene MAP2K5
row,Compound,Kd [µM]
1,COC(=O)C(NC(=O)NC1CCN(c2ccnc(Nc3ccc(F)cc3)n2)C1)c1ccccc1 (centres unmarked) [GSK1379712],0.27
2,CS(=O)(=O)CCNCc1nc(-c2ccc3ncnc(Nc4ccc(OCc5ccccc5)c(Cl)c4)c3c2)cs1.Cl [GW582764],0.7
3,Cn1cncc1-c1cc2c(Nc3ccc(OCc4ccccc4)cc3)ncnc2cn1 [GW281179],0.14
4,Nc1ncnc2occ(-c3ccc4c(c3)CCN4C(=O)Cc3cc(F)ccc3F)c12 [GSK2645446],0.75
5,CS(=O)(=O)CCNCc1nc(-c2ccc3ncnc(Nc4ccc5c(cnn5Cc5ccccc5)c4)c3c2)cs1.Cl.Cl [GW569716],0.043
6,COc1cc2ncnc(Nc3cccc(Br)c3)c2cc1OC.Cl [GI230329],0.7
7,CS(=O)(=O)Cc1ccc(Nc2nccc(-c3c(-c4cccc(NC(=O)C5CCCCC5)c4)nn4ncccc34)n2)cc1 [GSK350559],0.035

# Test system: T2, MLCK
# T2 construct: gene MYLK3
row,Compound,Kd [µM]
1,CS(=O)(=O)CCNCc1nc(-c2ccc3ncnc(Nc4ccc(OCc5ccccc5)c(Cl)c4)c3c2)cs1.Cl [GW582764],> 10
2,O=C(Nc1n[nH]c2nc(-c3cccs3)c(Br)cc12)C1CC1 [SB-735297],0.18
3,O=C(Nc1n[nH]c2nc(-c3cccs3)c(Br)cc12)C1CCCC1 [SB-743341],0.29

# Test system: MYLK2
row,Compound,Kd [µM]
1,O=C(Nc1n[nH]c2nc(-c3cccs3)c(Br)cc12)C1CC1 [SB-735297],0.0084
2,O=C(Nc1n[nH]c2nc(-c3cccs3)c(Br)cc12)C1CCCC1 [SB-743341],0.026
3,O=C(Nc1n[nH]c2nc(-c3ccco3)c(Br)cc12)C1CCN(Cc2ccccc2)C1.O=C(O)[C@H](O)[C@@H](O)C(=O)O (centres unmarked) [SB-742034],0.46
4,O=C(Nc1n[nH]c2cc(-c3ccsc3)ccc12)C1CC1 [SB-732932],0.041
5,Nc1cccc(-c2ccc3c(N)n[nH]c3c2)n1 [GSK2192730],0.18
